# Data as given in PubChem BioAssay.
# “And” between values parts separate entries of the source, which are not always exact repeats. Identical values can stand only once. Inconclusive results are not listed. The source made the active and inactive calls. Unless noted, no stated cut-off is given here; in the data, active means inhibition above about 80%; inactive means the rest.
# Tests used:
# [1] = reducers of polyQ inclusions in PC12 cells, cell-based, NGF-treated PC12, GFPQ80 (AID 1614); conditions: PC12 NGF-treated GFP-polyQ80 inclusion reduction;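 further: lower means fewer inclusions and 0 means no inclusions at all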
# [2] = growth inhibition of DIPG glioma cells, dose response, cell-based, SU-DIPG-XVII, MIPE5.0, CellTiter-Glo, qHTS (AID 1347060; cut-off not given, nearly all actives have AC50 up to about 26 µM); conditions: SU-DIPG-XVII viability, CellTiter-Glo ATP luminescence
# [3] = growth inhibition of DIPG glioma cells, dose response, cell-based, SU-DIPG-XIII, MIPE4.0, CellTiter-Glo, qHTS (AID 1347061; cut-off not given, nearly all actives have AC50 up to about 37 µM;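 further: cells exposed to compound for 48 hours before readout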); conditions: SU-DIPG-XIII viability, CellTiter-Glo ATP luminescence
# [4] = growth inhibition of DIPG glioma cells, dose response, cell-based, JHH-DIPG-1, MIPE4.0, CellTiter-Glo, qHTS (AID 1347062; cut-off not given, nearly all actives have AC50 up to about 27 µM;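 on AC50: cells exposed to compound for two days before readout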); conditions: JHH-DIPG-1 viability, CellTiter-Glo ATP luminescence
# [5] = growth inhibition of DIPG glioma cells, dose response, cell-based, SU-DIPG-IV, MIPE4.0, CellTiter-Glo, qHTS (AID 1347063; cut-off not given, nearly all actives have AC50 up to about 30 µM;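 further: compound exposure lasted 48 hours before the viability readout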); conditions: SU-DIPG-IV viability, CellTiter-Glo ATP luminescence
# [6] = SU-DIPG-VI glioma cell viability, MIPE4.0 library, CellTiter-Glo luminescence, qHTS (AID 1347066; cut-off not given, nearly all actives have AC50 up to about 30 µM;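 further: cells exposed to compound for 48 hours before readout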); conditions: CellTiter-Glo ATP luminescence
# [7] = JHH-DIPG-1 glioma cell viability, MIPE5.0 library, CellTiter-Glo luminescence, qHTS (AID 1347067; cut-off not given, nearly all actives have AC50 up to about 26 µM;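 further: cells exposed to compound for 48 hours before readout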); conditions: JHH-DIPG-1 glioma viability, CellTiter-Glo ATP luminescence
# [8] = SU-DIPG-XXV glioma cell viability, MIPE5.0 library, qHTS (AID 1347068; cut-off not given, nearly all actives have IC50 up to about 30 µM)
# [9] = molecular target: ATP-dependent translocase ABCB1 (Homo sapiens) (UniProt P08183); assay: MDR1 (ABCB1) efflux transporter inhibition, cell-based (AID 377; in the data active means fluorescence slope change above about 50%); conditions: MDR1-expressing cells, fluorescent substrate accumulation slope; stronger effect = higher value; concentration not given here
# Chain of ATP-dependent translocase ABCB1 (Homo sapiens) (P08183 whole entry, looked up): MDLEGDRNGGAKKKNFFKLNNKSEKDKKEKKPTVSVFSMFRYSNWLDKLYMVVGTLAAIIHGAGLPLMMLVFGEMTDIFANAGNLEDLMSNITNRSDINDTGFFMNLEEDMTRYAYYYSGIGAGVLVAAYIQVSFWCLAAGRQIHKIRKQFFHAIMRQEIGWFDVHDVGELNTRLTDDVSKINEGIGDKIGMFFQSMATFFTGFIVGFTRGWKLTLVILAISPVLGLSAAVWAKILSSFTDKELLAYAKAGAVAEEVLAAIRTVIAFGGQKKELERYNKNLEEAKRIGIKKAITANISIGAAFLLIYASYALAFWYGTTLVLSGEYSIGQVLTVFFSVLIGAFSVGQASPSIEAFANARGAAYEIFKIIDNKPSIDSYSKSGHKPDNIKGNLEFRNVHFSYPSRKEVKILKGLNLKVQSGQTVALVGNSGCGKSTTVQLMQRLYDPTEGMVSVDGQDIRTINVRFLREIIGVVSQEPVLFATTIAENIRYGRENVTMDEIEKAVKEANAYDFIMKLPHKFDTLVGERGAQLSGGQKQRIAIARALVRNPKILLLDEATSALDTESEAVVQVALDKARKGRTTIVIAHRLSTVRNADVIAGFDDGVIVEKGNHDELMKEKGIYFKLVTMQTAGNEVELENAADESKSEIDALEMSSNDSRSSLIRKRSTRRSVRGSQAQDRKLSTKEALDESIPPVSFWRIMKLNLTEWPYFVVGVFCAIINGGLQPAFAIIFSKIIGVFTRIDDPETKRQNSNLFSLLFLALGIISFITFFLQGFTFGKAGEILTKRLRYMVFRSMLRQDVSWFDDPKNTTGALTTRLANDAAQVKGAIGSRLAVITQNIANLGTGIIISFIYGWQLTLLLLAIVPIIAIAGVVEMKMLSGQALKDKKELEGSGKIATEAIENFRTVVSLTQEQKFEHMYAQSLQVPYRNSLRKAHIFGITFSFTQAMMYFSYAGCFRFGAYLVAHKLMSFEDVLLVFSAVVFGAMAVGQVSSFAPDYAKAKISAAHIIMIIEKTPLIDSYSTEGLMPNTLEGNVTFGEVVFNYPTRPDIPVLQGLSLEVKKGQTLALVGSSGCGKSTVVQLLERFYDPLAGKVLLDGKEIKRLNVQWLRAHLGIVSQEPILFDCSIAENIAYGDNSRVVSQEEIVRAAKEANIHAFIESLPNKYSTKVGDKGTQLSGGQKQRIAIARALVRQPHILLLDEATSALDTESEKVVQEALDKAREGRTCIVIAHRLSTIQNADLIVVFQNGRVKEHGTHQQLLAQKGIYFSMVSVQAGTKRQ
# [10] = circadian clock period modulators, cell-based, LOPAC library, luminescence reporter (AID 2774; call rule not given here;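 further: values are relative to mean of DMSO wells on each plate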); conditions: circadian reporter cells, at 7 µM, actives lie on both sides
# [11] = system: Hepatitis C virus NS3 helicase; assay: HCV NS3 helicase inhibitors, primary screen, biochemical, fluorescence polarization, LOPAC1280 library (AID 687035; in the data active means inhibition above about 37%); conditions: Purified HCV NS3 helicase, Cy5-dT15 ssDNA binding fluorescence polarization; stronger effect = higher value; concentration not given here
# [12] = Cy5 fluorescence quenching or enhancement artefacts, artefact control for HCV NS3 helicase inhibitor project, biochemical, LOPAC1280 (AID 687037; call rule not given here); conditions: Cy5-DNA-NS3h complex fluorescence interference counterscreen
# [13] = phospholipid biosynthesis inhibitors in animal cells, primary screen, cell-based, LOPAC library, screen 4 (AID 1347384; call rule not given here); conditions: phospholipid biosynthesis inhibition screen, at 10 µM
# [14] = LFS_MB_P medulloblastoma growth inhibition, cell-based, chromothripsis tumors, cisplatin or BGB combos (AID 1671449); conditions: LFS_MB_P medulloblastoma cells;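 further: cells exposed for 96 hours; 0% = vehicle DMSO and 100% = killing by high DMSO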
# [15] = HDN33 neuroblastoma growth inhibition, cell-based, chromothripsis tumors, cisplatin or BGB combos (AID 1671450); conditions: HDN33 neuroblastoma cells, stronger effect = higher value;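 further: cells exposed to compound for four days; 0% = vehicle DMSO and 100% = cell killing by high DMSO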
# [16] = HTB85 osteosarcoma cell growth inhibition, synergistic combos for chromothripsis tumors, BGB or cisplatin IC20 combos (AID 1671453); conditions: HTB85 osteosarcoma cells, drug combinations, stronger effect = higher value;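 further: cells exposed for 96 hours before readout; 0% = vehicle DMSO and 100% = high DMSO killing control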
# [17] = MDA-MB-436 breast carcinoma cell growth inhibition, synergistic combos for chromothripsis tumors, BGB or cisplatin combos (AID 1671458; call rule not given here;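 further: cells exposed for 96 hours; 0% = vehicle DMSO and 100% = killing by high DMSO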); conditions: MDA-MB-436 breast carcinoma growth inhibition, drug combinations, stronger effect = higher value
# [18] = growth inhibition of BT084 medulloblastoma cells, cell-based, ICGC_MB145, cisplatin and BGB IC40 combos (AID 1671461); conditions: drug combinations, stronger effect = higher value;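 further: cells exposed to drugs for 96 hours; 0% = vehicle DMSO and 100% = high DMSO full killing control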
# [19] = growth inhibition of RCMB18 medulloblastoma cells, cell-based, cisplatin and BGB IC40 combos (AID 1671462); conditions: stronger effect = higher value;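 further: cells exposed to compound for four days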
# [20] = growth inhibition of CRL1545 osteosarcoma cells, cell-based, cisplatin and BGB IC20 combos (AID 1671464); conditions: stronger effect = higher value;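 further: cells exposed to compound for 96 hours before readout; 0% = vehicle DMSO and 100% = high DMSO killing control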
# [21] = measured here: with BGB IC20 combination, at 0.5 µM
# [22] = measured here: with cisplatin IC20 combination, at 0.5 µM
compound,measurement,setting,value
OC(Cn1cncn1)(Cn1cncn1)c1ccc(F)cc1F,inclusion score,[1],2
same,outcome,[2],inactive
same,outcome,[3],inactive
same,outcome,[4],inactive
same,outcome,[5],inactive
same,outcome,[6],inactive
same,outcome,[7],inactive
same,outcome,[8],inactive
CC1=C(/C=C/C(C)=C/C=C/C(C)=C/C(=O)O)C(C)(C)CCC1,fluorescence slope change,[9],101% (active)
same,period change,[10],0.355 h (inactive)
same,inhibition,[11],-1% (inactive)
same,fluorescence ratio (interference),[12],0.9 (inactive)
same,outcome,[4],inactive
same,outcome,[7],inactive
same,outcome,[8],inactive
same,outcome,[13],inactive
N[C@@H]1CONC1=O,inclusion score,[1],2
same,period change,[10],0.11 h (inactive)
same,inhibition,[11],-2% (inactive)
same,fluorescence ratio (interference),[12],0.9 (inactive)
same,outcome,[2],inactive
same,outcome,[3],inactive
same,outcome,[4],inactive
same,outcome,[5],inactive
same,outcome,[6],inactive
same,outcome,[7],inactive
same,outcome,[8],inactive
same,outcome,[13],inactive
CS(=O)(=O)OCCCCOS(C)(=O)=O,fluorescence slope change,[9],13.3% (inactive)
same,inclusion score,[1],2
same,outcome,[2],inactive
same,outcome,[3],inactive
same,outcome,[4],inactive
same,outcome,[5],inactive
same,outcome,[6],inactive
same,outcome,[7],inactive
same,outcome,[8],inactive
same,inhibition,"[14]; at 0.5 µM, stronger effect = higher value",-1.82% (inactive) and -6.92% (inactive)
same,inhibition,"[14]; measured here: combination with BGB IC20, at 0.005 µM",-22.1% and -20.3%
same,inhibition,"[14]; measured here: combination with BGB IC40, at 0.005 µM",-24.6% and 29.3%
same,inhibition,"[14]; measured here: combination with BGB IC40, at 0.05 µM",-40.6% and 3.42%
same,inhibition,"[14]; measured here: combination with cisplatin, at 0.5 µM, stronger effect = higher value",1.85% and -16.8%
same,inhibition,"[14]; measured here: combination with cisplatin, at 5 µM, stronger effect = higher value",-55.6% and 0.647%
same,inhibition,"[15]; BGB combo, at 5 µM",-31.6% and -3.19%
same,inhibition,[15]; at 0.5 µM,-10.4% (inactive) and -1.57% (inactive)
same,inhibition,"[15]; cisplatin combo, at 5 µM",-3.41% and -6.58%
same,inhibition,[15]; [21],-9.64% and 2.06%
same,inhibition,[15]; [22],-8.9% and -4.87%
same,inhibition,"[15]; single agent, at 5 µM",0.973% and 14.4%
same,inhibition,[16]; at 0.5 µM,-4.73% (inactive) and 3.45% (inactive)
same,inhibition,"[16]; measured here: with BGB IC20, at 0.5 µM",-9.57% and -1.65%
same,inhibition,"[16]; measured here: with BGB IC20, at 5 µM",-6.08% and 4.44%
same,inhibition,"[16]; measured here: with cisplatin IC20, at 0.5 µM",-0.002% and 1.89%
same,inhibition,"[16]; measured here: with cisplatin IC20, at 5 µM",-32.8% and 17%
same,inhibition,"[16]; single agent, at 5 µM",-0.247% and 3.08%
same,inhibition,[17]; at 0.5 µM,-11.8% (inactive) and -10.9% (inactive)
same,inhibition,"[17]; measured here: BGB combination, at 0.5 µM",-20.7% and -8.16%
same,inhibition,"[17]; measured here: BGB combination, at 5 µM",10.5% and 6.58%
same,inhibition,"[17]; measured here: cisplatin combination, at 0.5 µM",-15.8% and -27%
same,inhibition,"[17]; measured here: cisplatin combination, at 5 µM",-17.4% and 2.99%
same,inhibition,[18]; at 0.5 µM,3.5% (inactive) and 8.55% (inactive)
same,inhibition,"[18]; cisplatin combination, at 0.5 µM",-11.9% and 10.4%
same,inhibition,"[18]; cisplatin combination, at 5 µM",13.1% and -35.4%
same,inhibition,"[18]; measured here: BGB IC40 combination 0.05 uM, at 0.05 µM",-26.6% and 22.9%
same,inhibition,"[18]; single agent, at 5 µM",10.9% and -3.7%
same,inhibition,[19]; at 0.5 µM,-11.1% (inactive) and -2.44% (inactive)
same,inhibition,"[19]; cisplatin combo, at 5 µM",-65.6% and 7.8%
same,inhibition,"[19]; measured here: BGB IC40 combination, at 0.05 µM",-1.43% and 7.53%
same,inhibition,"[19]; measured here: combination with cisplatin, at 0.5 µM",-15.9% and -14.5%
same,inhibition,"[19]; single agent, at 5 µM",-7.92% and -9.74%
same,inhibition,[20]; at 0.5 µM,-1.43% (inactive) and -28.8% (inactive)
same,inhibition,[20]; [21],-7.16% and 14.9%
same,inhibition,[20]; [22],-0.178% and -50.7%
same,inhibition,"[20]; single agent, at 0.05 µM",-16.2% and -23.2%
same,inhibition,"[20]; single agent, at 5 µM",-7.55% and 21.7%
CC12CC3CC(C)(C1)CC(N)(C3)C2,inclusion score,[1],2
same,period change,[10],0.205 h (inactive)
same,inhibition,[11],-2% (inactive)
same,fluorescence ratio (interference),[12],1 (inactive)
same,AC50,[4],3.32 µM (active)
same,outcome,[6],inactive
same,outcome,[7],inactive
same,outcome,[8],inactive
same,outcome,[13],inactive
